PMC6919601, “Identification of Plasmodium dipeptidyl aminopeptidase allosteric inhibitors by high throughput screening” (PLoS ONE, 2019)
In all, about 110,000 compounds went through this assay and about 230 (0.21%) showed an effect of 50% or more. What follows is part of a selection rich in strong results, with near analogues and random picks from the rest.

Biological target: DPAP1 (Plasmodium falciparum, UniProt Q8IIJ9)
Test: primary screen, percent inhibition; read by cleavage of a fluorogenic dipeptide substrate; higher = more effect of the substance
Set-up: species or system P. falciparum D10 trophozoite lysates; single well
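Also: 30 min substrate incubation versus DMSO and 10 µM JCP410 controls.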

DPAP1, sequence (Q8IIJ9 whole entry, looked up): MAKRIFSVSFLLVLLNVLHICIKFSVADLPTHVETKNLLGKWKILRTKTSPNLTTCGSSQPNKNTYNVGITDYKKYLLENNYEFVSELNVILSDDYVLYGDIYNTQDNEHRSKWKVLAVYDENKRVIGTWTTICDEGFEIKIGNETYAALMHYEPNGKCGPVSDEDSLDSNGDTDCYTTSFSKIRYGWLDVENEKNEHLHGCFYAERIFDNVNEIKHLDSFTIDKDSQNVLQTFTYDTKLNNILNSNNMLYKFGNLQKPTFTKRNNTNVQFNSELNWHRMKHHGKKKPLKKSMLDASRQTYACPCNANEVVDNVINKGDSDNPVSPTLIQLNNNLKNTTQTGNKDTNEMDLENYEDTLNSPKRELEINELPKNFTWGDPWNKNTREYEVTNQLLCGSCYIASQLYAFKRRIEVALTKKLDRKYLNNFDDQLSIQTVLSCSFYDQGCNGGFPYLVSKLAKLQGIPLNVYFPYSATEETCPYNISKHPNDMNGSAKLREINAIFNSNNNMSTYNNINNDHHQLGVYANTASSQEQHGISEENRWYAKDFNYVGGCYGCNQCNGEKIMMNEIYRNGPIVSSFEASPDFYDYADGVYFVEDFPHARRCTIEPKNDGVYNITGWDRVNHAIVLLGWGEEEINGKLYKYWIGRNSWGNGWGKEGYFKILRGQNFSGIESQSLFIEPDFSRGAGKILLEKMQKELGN

| Structure (SMILES) | % Inhibition @ 10 uM [%] |
| --- | --- |
| Cc1ccc(OC(C)C(=O)N(Cc2ccccc2)C2CCS(=O)(=O)C2)cc1C (stereo not drawn) | 0.561 |
| Cn1c2ccc(F)cc2c2nnc(S)nc21 | 74 |
| CC(CCCC(C)(C)O)NC(C)Cc1ccc(F)cc1 (stereo not drawn) | 4.68 |
| C=CC/N=C/C1=C(O)CC(C)(C)CC1=O | -3.06 |
| CCCN1CCN(C(=O)Cn2cccc2C(=O)c2ccccc2)CC1 | 1.15 |
| O=c1oc2c(cc(NS(=O)(=O)c3ccc(F)cc3)c3ccccc32)s1 | -2.54 |
| OC(COc1ccccc1Cl)CN1CCN(CC(O)COc2ccccc2Cl)CC1 (stereo not drawn) | 0.131 |
| CC(=O)c1sc2nc(-c3cccs3)cc(-c3cccs3)c2c1N | 7.74 |
| CC1CC2(C)CC(C(=O)O2)C1C(=O)O (stereo not drawn) | -1.76 |
| N#CC1=C(N)SC(N)=C(C#N)C1c1ccc(Cl)cc1 | 50.8 |
| Cc1nc2c3ccccc3n3c(CCCC(=O)NC4CCN(Cc5ccccc5)CC4)nnc3n2n1 | 2.04 |
| Cc1ccc(-c2cc(C(=O)N3CCN(C(=O)c4ccco4)CC3)[nH]n2)c(C)c1 | 2.62 |
| Cc1nn(C)cc1CN(C)C(=O)c1cc2nc(-c3ccccc3)cc(C(F)(F)F)n2n1 | 4.59 |
| Cc1cc(C)c(C#N)c(SCc2ccccc2F)n1 | 40.7 |
| O=c1[nH]c2sc3c(c2c(=O)n1-c1ccc(Cl)c(Cl)c1)CCC3 | -2.48 |
| NC(=O)c1c(NC(=O)C2CCC2)sc2c1CCCCC2 | 7.35 |
| O=C(NC1CCCCC1)C1CC(c2ccccc2F)=NO1 (stereo not drawn) | 7.39 |
| Cc1ccc(C2CC(=O)N3CN(CCc4ccccc4)CSC3=C2C#N)cc1 (stereo not drawn) | 64 |
| Cc1cc2ccccc2n1-c1ccc(C(=O)N2CCCCCC2)s1 | 3.12 |
| Cc1nc2c(C(=O)n3ccnc3)cnn2c(C)c1Cc1ccccc1Cl | -0.406 |
| CC1=C(C)CC(C(=O)NCc2ccc(F)cc2)C(C(=O)O)C1 (stereo not drawn) | 8.6 |
| O=C(Nc1cccc(Cl)c1)N1CCC(Cc2ccccc2)CC1 | 0.727 |
| Cc1ccc(/C=C(\C#N)C(N)=S)o1 | 79.5 |
| COc1ccc(C(=O)N2CCN(CC(=O)N3CCOCC3)CC2)cc1 | 6.33 |
| COc1cc(C2c3c(-c4ccccc4O)n[nH]c3C(=O)N2Cc2ccco2)ccc1O (stereo not drawn) | -3.12 |

| Structure (SMILES) | % Inhibition @ 10 uM [%] |
| --- | --- |
| COC(=O)c1cc(O)nc(SCc2cccc(C)c2)n1 | 4.47 |
| CC(C)Cc1c(C#N)c(N)nc(S)c1C#N | 78.5 |
| O=C(Nc1ccc(F)c(Cl)c1)c1cc2nc(C(F)F)cc(C(F)F)n2n1 | -8.02 |
| Cc1ccc(-c2nn3c(C4COc5ccccc5O4)nnc3s2)cc1C (stereo not drawn) | 2.89 |
| O=C(O)CCC(=O)Nc1ccc(S(=O)(=O)NC2CCCCC2)cc1 | 1.49 |
| CCOc1ccc(CC(=O)Nc2sc3c(c2C(N)=O)CCCC3)cc1OCC | -13.5 |
| O=C(CC1(O)C(=O)Nc2ccc(Br)cc21)c1ccc2ccccc2c1 (stereo not drawn) | 4.03 |
| Cc1ccc(NC(=O)C(C)Oc2ccccc2C)c(C)c1 (stereo not drawn) | 6.79 |
| Cc1sc(NC(=O)COc2ccc(F)cc2F)c(C#N)c1C | 93.9 |
| CCS(=O)(=O)N1CCC(C(=O)NCc2ccc(F)cc2Cl)CC1 | -6.75 |
| Cc1cc(C)c(C#N)c(SCc2ccccn2)n1 | 66.4 |
| CC1C(C#N)=C(SCC(=O)c2ccc(Cl)cc2)N=C2CC(C)(C)CC(O)=C21 (stereo not drawn) | 45.5 |
| CC(=O)c1cccc(NC(=O)c2ccc(N(C)S(=O)(=O)c3ccc(C)cc3)cc2)c1 | 5.24 |
| Oc1ncnc2sc3c(c12)CCN(Cc1ccccc1)C3 | 6.74 |
| CCn1c2ccc(OC)cc2c2nnc(S)nc21 | 79.3 |
| O=C(/C=C/c1ccco1)c1ccc(C(=O)/C=C/c2ccco2)cc1 | -0.268 |
| CC(Sc1nc(-c2ccccc2)c(-c2ccccc2)[nH]1)C(=O)O (stereo not drawn) | -3.04 |
| CN(CC(=O)NCc1cccs1)S(=O)(=O)c1ccc2[nH]c(-c3ccccc3)nc2c1 | 3.88 |
| O=C(O)c1cc(C(=O)O)cc(N2C(=O)c3ccc([N+](=O)[O-])cc3C2=O)c1 | 1.64 |
| Cc1ccc(-c2csc(N)n2)cc1 | 20.7 |
| COc1ccc2ccccc2c1C1CC(=O)N2CN(Cc3ccccc3)CSC2=C1C#N (stereo not drawn) | 35.8 |
| CCOC(=O)C1=C(O)/C(=C\c2cc(C)n(-c3ccccc3C(F)(F)F)c2C)N=C1C | 52.7 |
| O=C(N/C(=C\c1ccco1)C(=O)N1CCN(C/C=C/c2ccccc2)CC1)c1ccccc1 | 2.09 |
| CC(=O)NS(=O)(=O)c1ccc(NC(=O)COc2ccc(C)cc2)cc1 | -0.473 |
| Cc1[nH]nc(O)c1C(c1c(O)n[nH]c1C)c1c[nH]c2ccccc12 | -6.24 |

| Structure (SMILES) | % Inhibition @ 10 uM [%] |
| --- | --- |
| Cc1ccc(OCC(=O)Nc2ccccc2)c(C)c1 | 78 |
| CCNC(=O)/C(C#N)=C/c1c(Oc2cc(C)ccc2C(C)C)nc2ccccn2c1=O | 75.9 |
| CCCC1CCC(C2=N/C(=C\c3cc(OC)c(OC)cc3OC)C(=O)O2)CC1 (stereo not drawn) | -3.33 |
| COCCn1c(=N)c(C(=O)NCC2CCCO2)cc2c(=O)n3cc(C)ccc3nc21 (stereo not drawn) | 94.3 |
| COc1ccc(/C(O)=C/C=N/c2ccc3c(c2)OCO3)cc1 | -4.12 |
| OC(c1ccccc1)c1nc2ccccc2[nH]1 (stereo not drawn) | 3.87 |
| CCN(CC)C(=O)Cn1cc(S(=O)(=O)Cc2cc(C)ccc2C)c2ccccc21 | 0.292 |
| Cc1ccc(-c2nnc(SCC(=O)N3CCC(C)CC3)o2)cc1C | 1.3 |
| Brc1ccc(-c2cn3nc(C4CCCCC4)sc3n2)cc1 | -2.71 |
| Cc1ccc(C(C)C)c(OCC(O)CN2CC(C)OC(C)C2)c1 (stereo not drawn) | -1.15 |
| COc1ccc(Br)cc1C1C(C#N)=C(N)Oc2[nH]nc(-c3ccc4c(c3)OCO4)c21 (stereo not drawn) | 3.99 |
| c1ccc(-c2nc3c4cnn(-c5ccccc5)c4ncn3n2)cc1 | -6.09 |
| CC(=O)c1ccc(N2CCN(Cc3ccc(C)cc3C)CC2)cc1 | -5.11 |
| Cc1[nH]c2ccccc2c1CCNC(=S)NC(C)(C)C | -0.431 |
| Cc1cc(N(C)C)c(=O)n(-c2ccccc2)n1 | 5.74 |
| CCOc1ccc(-n2nc3ccc(NC(=O)c4ccc5c(c4)OCCO5)cc3n2)cc1 | 17.9 |
| Cc1ccc(C2CC(=O)N3CN(C4CCCCC4)CSC3=C2C#N)cc1 (stereo not drawn) | 25.9 |
| COc1ccccc1CNC(=O)c1noc2c1CSc1ccccc1-2 | 62.7 |
| Cc1oc2c(C)c3oc(=O)c(CC(=O)N4CCOCC4)c(C)c3cc2c1-c1ccccc1 | 2.54 |
| CCOC(=O)c1c(NC(=O)C23CC4CC(CC(C4)C2)C3)sc2c1CCCC2 | -1.36 |
| CCOC(=O)N1CCN(C(=O)Cc2cn(C)c3ccccc23)CC1 | 85.9 |
| COc1ccc(-c2cc(-c3ccccc3)nc(SCC(=O)N3CCOCC3)c2C#N)cc1 | 5.24 |
| CCCCNC(=O)c1cc(-c2ccc(F)cc2)on1 | 4.5 |
| Cc1ccsc1CCN1CSC2=C(C#N)C(c3ccc(Cl)cc3)CC(=O)N2C1 (stereo not drawn) | 51.6 |
| Cc1cccc(C)c1-n1c(C)cc(/C=C2\C(=N)N3N=C(S(C)(=O)=O)SC3=NC2=O)c1C | 5.1 |

| Structure (SMILES) | % Inhibition @ 10 uM [%] |
| --- | --- |
| Cc1nc(SCC(=O)O)c(C#N)c(C)c1C | 72.9 |
| O=C(CCN1C(=O)C2C3C=CC(C3)C2C1=O)Nc1cccnc1 (stereo not drawn) | -0.551 |
| CCCN1CCC(N2CCC(C)CC2)CC1 | -3.74 |
| O=c1ncn(-c2ccccc2F)c2ncccc12 | -10.2 |
| COc1ccc(-c2cc(C(=O)N3CCOCC3)c3ccccc3n2)cc1 | 0.245 |
| CCn1c2ccccc2n2cc(-c3ccc4c(c3)OCO4)nc12 | 0.486 |
| CCCCNc1cc(O)c(CC(=O)Nc2ccccc2)c2cc(OC)c(OC)cc12 | 25.7 |
| O=C(Nc1ccc2c3c1C1C=CCC1CN3CC1CC=CC21)c1ccccc1 (stereo not drawn) | 2.4 |
| CCOC(=O)c1sc(N2C(=O)c3oc4ccccc4c(=O)c3C2c2ccc(O)c(OC)c2)nc1C (stereo not drawn) | 2.16 |
| C=C(C)CSc1nc(N)c2c3c(sc2n1)CCC3 | 4.37 |
| COc1ccc(C2N=C(NO)c3ccccc3N2)cc1 (stereo not drawn) | -0.424 |
| Cc1cc2c(c(S)n1)C(=O)O/C2=C\c1ccco1 | 67.6 |
| COc1cccc(C2=NS(=O)(=O)N(C)C(C(=O)N3CCCC3)=C2)c1 | 3.92 |
| Cn1c2ccccc2c2nc3cc4ccccc4cc3nc21 | -2.54 |
| NS(=O)(=O)c1ccc(NC(=O)c2cccs2)cc1 | 7.24 |
| CC(=O)Nc1ccc(NC(=O)CN(c2cccc(F)c2)S(C)(=O)=O)cc1 | 8.06 |
| O=c1[nH]c(=S)[nH]c2sc3c(c12)CCN(Cc1ccccc1)C3 | 1.4 |
| NC(=O)c1c(NC(=O)COc2ccccc2)sc2c1CCCCC2 | 1.88 |
| CCN(Cc1ccccc1)C(=O)c1cc2cc3cc(OC)ccc3nc2s1 | 50.3 |
| CCOC(=O)/C=C(\C)N1N=C2c3ccc(OC)cc3CCC2C1c1ccc(F)cc1 (stereo not drawn) | -1.77 |
| Cn1nc(C(=O)NCc2cccnc2)c2c1-c1ccccc1SC2 | 36.1 |
| N#CC1=C2SCN(C3CCCCC3)CN2C(=O)CC1c1cccc2ccccc12 (stereo not drawn) | 53.8 |
| COc1ccc2nc3sc(C(=O)N4CCOCC4)cc3cc2c1 | 89.7 |
| N#CC1=C(N)SC(N)=C(C#N)C1c1cccnc1 | 0.731 |
